# Data reported in paper PMC4552634, “A New Set of Chemical Starting Points with Plasmodium falciparum Transmission-Blocking Potential for Antimalarial Drug Discovery” (PLoS ONE, 2015).
# Like-named read-outs stand apart in the source and are kept apart here. Among all 13,000 compounds or so, about 3,200 (25%) showed an effect of 50% or more. The list shows a part of the results.
# System: P. falciparum stage V gametocytes
# Set-up: BacTiter-Glo ATP luminescence viability of purified stage V gametocytes in 384-well plates, per cent inhibition versus DMSO
# Conditions: 48 h, 5 µM, inhibitor
SMILES,% Inhibition,% Inhibition (% Inhibition)
Cc1nnc(NC(=O)c2cn(-c3ccccc3)nc2-c2ccccc2C)o1 [TCMDC-125040],22.18%,–
Cc1ccc(CN2CCN(CC(O)COc3ccc4c(c3)CCC4)CC2)cc1 (stereo not drawn) [TCMDC-141429],-18.62%,–
CCOc1c(OC)ccc2c1CCN(CCN1CCC(CNC(=O)c3ccc(-c4ccc(C#N)cc4)cc3)CC1)C2 [TCMDC-138848],-12.76%,–
COc1ccc(CCn2c(=N)c(C(=O)NC3CCCC3)cc3c(=O)n4ccccc4nc32)cc1 [TCMDC-124552],4.624%,–
COc1ccc(-c2ccc(NC(=O)c3ccc(Cl)cc3)cc2)cc1CN1CCN(C)CC1 [TCMDC-132512],92.99%,–
CN(Cc1cnc2nc(N)nc(N)c2n1)c1ccc(C(=O)NC(CCC(=O)O)C(=O)O)cc1 (stereo not drawn) [TCMDC-125488],–,31.4%
CC(CN1CCN(CC(c2ccc(F)cc2)N2CCN(C)CC2)CC1)C(=O)c1ccc(O)cc1 (stereo not drawn) [TCMDC-125496],29.96%,–
COc1ccc(OC)c2c1CCN(C)C2Cc1cccc2ccccc12 (stereo not drawn) [TCMDC-137509],12.85%,–
Cc1[nH]c(C)c(-c2ccc(Oc3ccc(OC(F)(F)F)cc3)cc2)c(=O)c1Br [TCMDC-138826],–,69.76%
COc1ccccc1C(C)NCC(=O)Nc1ccccc1Sc1ccccc1 (stereo not drawn) [TCMDC-124877],-2.069%,–
CCOCn1c(-c2ccccc2)cc2c3c(N)nc(N)nc3ccc21 [TCMDC-137979],108.5%,–
CC1(C)N=C(N)N=C(N)N1OCCc1ccc(N)cc1 [TCMDC-131632],14.77%,–
COC1CCC(C(=O)Nc2ccc(-c3cccc(-c4nc5c(C)cccc5[nH]4)c3)cc2)CC1 (stereo not drawn) [TCMDC-136859],-20.23%,–
O=C1COc2cc(Cl)c(CNC3CCN(CCc4ccnc5c(F)cc(F)cc45)CC3)nc2N1 [TCMDC-141732],-3.632%,–
Cc1cc(NC(=O)Nc2ccc3ncccc3c2)c2ccccc2n1 [TCMDC-139829],-30.57%,–
CCCC1(C)CSc2ccccc2C(c2ccccc2)N1 (stereo not drawn) [TCMDC-137314],11.78%,–
Cc1cccc2[nH]c(-c3cccc(-c4ccc(CNCc5ccccc5)cc4)c3)nc12 [TCMDC-132710],64.93%,–
Cc1cc(C(F)(F)F)n2nc(C(=O)N(C)Cc3cncn3Cc3ccc(F)cc3)cc2n1 [TCMDC-132466],29.43%,–
Fc1cc(CN2CCCC2)ccc1OCCCN1CCN(c2cccc(Cl)c2Cl)CC1 [TCMDC-137001],7.626%,–
Cn1nccc1C(=O)NCCNCc1cccc(-c2ccc(-c3nc4cc(C(F)(F)F)ccc4[nH]3)s2)c1.O=C(O)C(F)(F)F [TCMDC-133010],8.568%,–
O=C(N[C@H]1CCN(Cc2ccc(OCCN3CCNCC3)c3ccccc23)C1)c1ccc(Cl)c(Cl)c1 [TCMDC-140269],83.44%,–

SMILES,% Inhibition,% Inhibition (% Inhibition)
COc1ccc(CN(C)CCOc2ccc(NC(=O)c3cccc4c(=O)c5cc(SC)ccc5[nH]c34)cc2)cc1OC [TCMDC-131956],28.02%,–
CC(C)(C)c1ccc2nc(-c3ccc(/C=C/C(=O)NC4CCN(Cc5ccccc5)CC4)cc3)[nH]c2c1 [TCMDC-140456],48.62%,–
CC(C)(C)c1ccc2nc(-c3ccc(/C=C/C(=O)NCc4ccc(Cl)c(Cl)c4)cc3)[nH]c2c1 [TCMDC-140457],61.32%,–
CN(CCCCCN1CCC(NC(=O)Nc2ccc(C(F)(F)F)cc2)C1)C(=O)/C=C/c1ccc(Cl)c(Cl)c1 (stereo not drawn) [TCMDC-139531],79.06%,–
COc1cccc(NC(=O)NCCNc2ccnc(Nc3ccc(F)cc3)n2)c1 [TCMDC-133639],-6.43%,–
CCOc1ccc(Br)cc1/C=C/C(=O)Nc1ccc2c(c1)C1CCC2N1C (stereo not drawn) [TCMDC-134191],-33.77%,–
CC(CN(C)C)C(=O)Nc1cccc(-c2ccc(-c3nc4cc(F)ccc4[nH]3)s2)c1 (stereo not drawn) [TCMDC-137114],-16.25%,–
CC(C)c1ccc(C2CCN(CCCCNC(=O)c3ccc(NC(=O)c4ccc(C(F)(F)F)cc4)cc3)CC2)c(O)c1 [TCMDC-138527],105.5%,–
CCNc1cc(C(=O)N[C@@H](Cc2ccccc2)[C@H](O)CNC2(CC(C)C)CC2)cc(N2CCCCS2(=O)=O)c1 [TCMDC-135258],-2.163%,–
CC(=O)Nc1ccc2[nH]cc(C3CCN(CCC4CCN(C(=O)/C=C/c5ccc(Cl)c(Cl)c5)CC4)CC3)c2c1 [TCMDC-139854],30.15%,–
COc1cc2nc(NCCn3nc(C)cc3C)nc(NCCc3ccccc3)c2cc1OC [TCMDC-135473],52.48%,–
O=C(C=Cc1ccc(Cl)c(Cl)c1)NCCCCCN1CCC(CCCNC(=O)C2CC2c2ccccc2)CC1 (stereo not drawn) [TCMDC-139572],-16.95%,–
COc1ccc2nc3cc(Cl)ccc3c(Nc3ccc(Oc4ccc(Nc5c6ccc(Cl)cc6nc6ccc(OC)cc56)cc4)cc3)c2c1.Cl [TCMDC-137674],-12.74%,–
CC(=O)Nc1ccc2[nH]cc(C3CCN(CC4CCN(C(=O)/C=C/c5ccc(Cl)c(Cl)c5)CC4)CC3)c2n1 [TCMDC-140112],-22.97%,–
Cc1[nH]c(C)c(-c2ccc(Oc3ccc(OC(F)(F)F)cc3)cc2)c(=O)c1Br [TCMDC-137325],–,14.7%
Nc1ccc(-c2ccc3ccnc(N)c3c2)cc1 [TCMDC-136763],-16.03%,–
CCCNCc1ccc(-c2ccc(CN(C(=O)c3nn(-c4ccccc4)nc3C)C(C)CN(C)C)cc2)nc1 (stereo not drawn) [TCMDC-141551],64.23%,–
CC(C)CCN(Cc1cncn1Cc1cccc(C(F)(F)F)c1)C(=O)c1cncc(-c2ccccc2)c1 [TCMDC-132458],37.01%,–
COc1ccc2nc(NC3=NC(c4ccccn4)(c4ccccn4)C(=O)N3C)[nH]c2c1 [TCMDC-139288],10.34%,–
c1ccc(Oc2ccc(Nc3ccnc(Nc4ccc(OCCN5CCCCC5)cc4)n3)cc2)cc1 [TCMDC-138583],-73.3%,–
N#Cc1cnc2cc(-c3cnc(CNCCN4CCOCC4)s3)ccc2c1Nc1ccc(Oc2ccccc2)cc1 [TCMDC-138611],2.275%,–
